Compound activity from PubChem.
TDP1 cell CPT – qHTS for Inhibitors of human tyrosyl-DNA phosphodiesterase 1 (TDP1): qHTS in cells in presence of CPT. chicken DT40 Tdp1-/-;hTDP1 cells + 20 nM CPT, ATP luminescence, 48 h. 12% of 420,000 active. Potency, µM (titrated, usually from 46.2 µM), inactives show at the highest dose activity change, negative = growth inhibition, actives largely listed as inhibitors; note: % is set by controls: 0 for no effect and ±100 for the full control effect; nearly all actives have a fitted effect of over 55% in size
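Chicken DT40 Tdp1-/- cells complemented with human TDP1, 400 cells/well, exposed to compounds plus 20 nM camptothecin for at least 48 h at 37 C; viability read as ATP content by CellTiter-Glo luminescence.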
HT1080-NT tox – qHTS for induction of synthetic lethality in tumor cells producing 2HG: qHTS for the HT-1080-NT fibrosarcoma cell line; HT-1080-NT fibrosarcoma viability, CellTiter-Glo ATP luminescence, 48 h; Potency, µM (top dose mostly 46.1 µM), inactives show at the highest dose activity, negative = less viability, most hits filed as cytotoxic; 1.6% of 360,000 active; AID 686970, 2013;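 note: NT is the 2HG producing partner of a matched IDH1 knockdown line; 0% = DMSO-treated cells and -100% = media-only wells without cells; nearly all actives have a fitted effect of over 55% in size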
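750 cells/well, RPMI + 5% FBS; 2 h settle, compound pin-transfer, 48 h at 37 degrees C. CellTiter-Glo 10 min RT, luminescence. Normalized to DMSO and media-only wells.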
TGFb inhibitor – qHTS for Inhibitors of TGF-b | HepG2 CAGA-GFP TGF-b/SMAD3 reporter, GFP fluorescence, 18 h; TGF-beta stimulated, 500 pg/mL final | Potency, µM (series often up to 46.1 µM), without a hit: top-dose activity, negative = inhibition, actives largely listed as inhibitors | 1.2% of 410,000 active | AID 588855, 2011; note: % is set by controls: 0 for no effect and ±100 for the full control effect; nearly all actives have a fitted effect of over 65% in size
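Inhibition was scored as loss of TGF-beta-induced (500 pg/mL final, 18 hours, 37 degrees C) GFP in HEPG2 cells carrying a CAGA-GFP reporter, in DMEM with 1% FBS. Well GFP was summed per cell; Activity was normalised to unstimulated and stimulated DMSO wells, then concentration-response fitting.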
HepG2 tox – qHTS for Inhibitors of TGF-b: Cytotox Counterscreen | HepG2 CAGA-GFP viability, ATP luminescence, 18 h | Potency, µM (titrated, usually from 46.1 µM), for the others: top-dose activity change, negative = cytotoxicity, usual class: cytotoxic | 0.76% of 410,000 active
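CellTiter-Glo luminescence gave cytotoxicity after 18 hours at 37 degrees C. The cells were HepG2 CAGA-GFP in 1% FBS DMEM, stimulated with 500 pg/mL TGF-beta after compound addition. %Activity was normalised to no-cell wells (complete cell-killing) and DMSO (no toxicity), and curves were fitted and classified.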
TDP1 cell noCPT – qHTS for Inhibitors of human tyrosyl-DNA phosphodiesterase 1 (TDP1): qHTS in cells in absence of CPT; DT40 Tdp1-/- hTDP1 cells, no CPT, ATP luminescence, 48 h; Potency, µM (titrated, usually from 46.2 µM), for inactives: top-dose activity change, negative = growth inhibition, usual class: inhibitors; 15% of 420,000 active; AID 686978, 2013; note: % is set by controls: 0 for no effect and ±100 for the full control effect; nearly all actives have a fitted effect of over 55% in size
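Luminescent ATP content (CellTiter-Glo) served as the growth readout. Knockout chicken DT40 cells expressing human TDP1 were exposed to compounds without camptothecin for a minimum 48 hr at 37 °C.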
HT1080 IDH1KD tx – qHTS for induction of synthetic lethality in tumor cells producing 2HG: qHTS for the HT-1080-IDH1KD cell line | HT-1080 IDH1 knockdown viability, ATP luminescence, 48 h | Potency, µM (doses to about 46.1 µM), for the others: top-dose activity, negative = toxicity, most hits filed as cytotoxic | 2% of 360,000 active;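 note: 0% = DMSO wells and -100% = cell-free medium wells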
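Assay cells: HT-1080 with IDH1 knockdown, 750 per well, RPMI/5% FBS. Exposure: 48 h at 37 °C following 2 h pre-incubation. Read: CellTiter-Glo luminescence; fitted concentration-response, curve class assigned.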
* marks the source's active call; other numbers are inactive results; ? = inconclusive; . = no result shown; [ ] = dose if it differs, or a comment. In the library only some 17% were active in any assay of this set; here they are far more common. Calls come from the whole dose curve; as a rule, active = well fitted curve in the direction sought with a large enough effect; inconclusive = small, poorly fitted or top-dose-only effect, or another doubt; inactive = no such curve, though single readings can be large; an effect the other way counts as inactive or inconclusive. Potency is the fitted concentration of half-maximal effect.

SMILES | TDP1 cell CPT | HT1080-NT tox | TGFb inhibitor | HepG2 tox | TDP1 cell noCPT | HT1080 IDH1KD tx
CC(=O)CCc1c(C)[nH]c2ccccc2c1=O | -19% | 6% | 2% | -9% | -14% | -3%
Cc1ccc2oc(=O)c3cc(C(=O)Nc4ccccc4C(N)=O)sc3c2c1 | 8% | . | 11% | -11% | 2% | .
N#CN=c1snc(-c2ccccc2)n1-c1ccc(Cl)cc1 | ? | . | 0% | -3% | ? | .
Cc1ccc(Cl)cc1-n1ncc2c(N3CCN(Cc4ccccc4)CC3)ncnc21 | 2.6µM* | . | 22% | 1% | 2.3µM* | .
COc1ccc(C(=O)NNC(=O)c2ccc(C(C)(C)C)cc2)cc1 | 1% | -13% | 1% | -6% | -17% | 13%
Cc1ccccc1NC(=O)CCc1c(C)nc2c(c1C)c(=O)n(C)c(=O)n2C | 4% | . | -3% | -14% | ? | .
O=C(c1ccccc1)N1CCN(CC(O)Cn2ccc3ccccc32)CC1 (stereo not drawn) | -3% | -1% | -1% | -3% | -22% | 16%
CCN(CC1CCCN(CCc2cccc(OC)c2)C1)C(=O)c1ccoc1 (stereo not drawn) | 10% | 2% | 1% | 10% | -2% | -12%
O=C1c2ccccc2-c2onc3ccc(NCCCn4ccnc4)c1c23 | 15µM* | ? | ? | -55% | ? | ?
O=C(O)CCCC(=O)N1CCN(c2cccc(Cl)c2)CC1 | -3% | -3% | 28% | 14% | 3% | 8%
Cc1ccccc1OCC(=O)OCC(=O)NC1CCCC1 | 7% | 9% | -1% | -13% | -1% | 8%
O=C(CCN1C(=O)/C(=C\c2ccccc2Cl)SC1=S)N1CCN(c2ccccc2)CC1 | 16µM* | 2% | 12% | -7% | 10µM* | 19%
Cc1ccc(-n2ncc3c(NCCCN(C)C)ncnc32)cc1Cl | ? | . | ? | 13µM* | ? | .
COc1ccc(C(=O)NC(=S)NNC(=O)c2ccccc2O)cc1 | 15µM* | -16% | -13% | -21% | 12µM* | -25%
CCOC(=O)c1c(C)n(C)c2ccc(OC(C)=O)cc12 | -10% | 8% | -7% | -1% | -15% | 1%
C=C[C@]1(C)C[C@@H](OC(=O)CSCCN(CC)CC)[C@]2(C)C(C)CC[C@]3(CCC(=O)[C@H]32)[C@@H](C)[C@@H]1O (stereo partly drawn) | 8.2µM* | -6% | 2% | -32% | 8.2µM* | -28%
C[C@H](CO)N1C[C@H](C)[C@@H](CN(C)S(=O)(=O)c2cn(C)cn2)Oc2c(NC(=O)Nc3ccc4c(c3)OCO4)cccc2C1=O | -30% | 4% | 6% | 3% | -23% | 5%
Cc1cc(C)cc(NC(=O)c2oc3ccccc3c2COc2ccccc2)c1 | ? | -1% | -26% | 13% | 21µM* | -1%
Cc1c(-c2ccccc2)c(=O)oc2cc(O)ccc12 | 0% | 2% | -23% | -2% | 23% | 4%
CCN(CC(=O)Nc1c(F)cccc1F)C(=O)CCCSc1nc2ccccc2[nH]1 | -16% | 9% | 4% | -20% | -23% | 2%
CCOC(=O)c1c(C)[nH]c(C)c1C(=O)CSc1nc2ccccc2c(=O)n1-c1ccc(Cl)cc1 | 16µM* | -10% | ? | -22% | 18µM* | ?
NS(=O)(=O)c1ccccc1 | -20% | -3% | -3% | -3% | -7% | 12%
COC(=O)c1ccc2nc(-c3ccco3)c(Cc3cccc(Cl)c3)n2c1 | ? | 1% | . | . | 16µM* | 12%
CCOC(=O)c1cnc(SC)nc1Oc1cccc(NC(=O)c2ccc(C)cc2)c1 | ? | 13% | -8% | 5% | 15µM* | 10%[9.24 µM]
COc1cc(Cl)c(C)cc1NC(=O)c1cnn(-c2ccc(F)cc2F)c1C1CCN(C(=O)OC(C)(C)C)CC1 | ? | . | ? | -35% | ? | .
SMILES | TDP1 cell CPT | HT1080-NT tox | TGFb inhibitor | HepG2 tox | TDP1 cell noCPT | HT1080 IDH1KD tx
O=C(NC1CC1)c1ccc(Cn2c(SCc3ccccc3F)nc3cccnc32)cc1 | 21µM* | . | ? | -48% | 12µM* | .
COc1ccc(/C=C\c2onc(C)c2S(=O)(=O)N2CCC(C(=O)Nc3ccc(F)cc3F)CC2)cc1 | -9% | . | -30% | -12% | -15% | .
Cc1ccc(NS(=O)(=O)c2ccc(NC(=O)c3ccc(-c4ccccc4)cc3)cc2)c(C)c1 | 23µM* | ? | -3% | 10% | 23µM* | ?
COc1ccc(C(=O)ON=C(C)c2nccs2)cc1 | -10% | 3% | 14% | -20% | -10% | 0%
Cc1cccc(/C=C/C(=O)c2cc(Br)ccc(=O)c2O)c1 | 3.3µM* | ? | ? | -29% | 3.3µM* | ?
Cc1cc(C(=O)Nc2ccc([N+](=O)[O-])cn2)cs1 | -7% | -4% | -20% | -5% | -7% | -7%
COc1ccc(C)cc1S(=O)(=O)N(CC(N)=O)Cc1ccccc1 | 17% | 1% | 36% | -1% | -12% | 0%
CC(C)(C)c1ccc(S(=O)(=O)N2CCC(Oc3ccc(-n4cnnn4)cc3)CC2)cc1 | ? | . | 0% | -2% | 10µM* | .
Cc1cccc(NS(=O)(=O)c2ccc3c(c2)n(C)c(=O)n3C)c1C | 23µM* | . | ? | -34% | ? | .
